Measured values reported in PubChem BioAssay (NCI).
About 79,000 compounds went through this panel and 15% of them were active in at least one assay; those are over-represented in the sample as a whole. A number with no mark means an inactive call. Calls of active or inactive are those of the source. No stated cut-off is given here; in the data, active means growth inhibition above about 70%; inactive means the rest.

Key:
[1] = NCI Yeast Anticancer Drug Screen. Data for the rad50 strain (AID 155);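 further: 0% = growth of vehicle-only cultures of the same strain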; conditions: S. cerevisiae rad50 strain growth inhibition, active compounds read high
How it was run: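 Vehicle-treated cultures provide the reference for the growth inhibition reported for compound-exposed, repair-deficient yeast.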

[2] = NCI Yeast Anticancer Drug Screen. Data for the mec2-1 strain (AID 157); conditions: S. cerevisiae mec2-1 strain, active compounds read high
How it was run: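 Using mec2-1 yeast: add compound, measure growth, express inhibition versus vehicle-treated cultures.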

[3] = NCI Yeast Anticancer Drug Screen. Data for the sgs1 mgt1 strain (AID 161);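 further: 0% = growth of cultures given vehicle only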; conditions: S. cerevisiae sgs1 mgt1 strain, active compounds read high
How it was run: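 Growth of a repair-deficient yeast mutant was monitored after compound treatment and expressed as inhibition relative to vehicle-treated cultures.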

[4] = NCI Yeast Anticancer Drug Screen. Data for the cln2 rad14 strain (AID 165);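 further: 0% = growth equal to vehicle treated cultures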; conditions: S. cerevisiae cln2 rad14 strain, active compounds read high
How it was run: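 Yeast strain cln2 rad14, bearing defects in cell cycle control and DNA repair, serves as the test system; values reflect growth inhibition compared with vehicle.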

[5] = NCI Yeast Anticancer Drug Screen. Data for the bub3 strain (AID 167); conditions: S. cerevisiae bub3 mutant strain, active compounds read high
How it was run: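 Mutant yeast screening strain plus compound; vehicle-treated cultures serve as the 0% inhibition reference.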

[6] = NCI Yeast Anticancer Drug Screen. Data for the mlh1 rad18 strain (AID 175); conditions: S. cerevisiae mlh1 rad18 strain growth inhibition, active compounds read high
How it was run: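 Steps: expose repair-defective yeast to compound; measure growth; express inhibition against vehicle-treated controls.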

[7] = at 5.0 µM (retest, dose inferred, filed as 0.5)
[8] = at 50.0 µM (retest, dose inferred, filed as 5.0)

SMILES | growth inhibition [1, 7] | growth inhibition [1, 8] | growth inhibition ([1]; at 50.0 µM) | growth inhibition [2, 7] | growth inhibition [2, 8] | growth inhibition ([2]; at 50.0 µM) | growth inhibition [3, 7] | growth inhibition [3, 8] | growth inhibition ([3]; at 50.0 µM) | growth inhibition [4, 7] | growth inhibition [4, 8] | growth inhibition ([4]; at 50.0 µM) | growth inhibition [5, 7] | growth inhibition [5, 8] | growth inhibition ([5]; at 50.0 µM) | growth inhibition [6, 7] | growth inhibition [6, 8] | growth inhibition ([6]; at 50.0 µM)
CC(NC(=O)C(Cc1ccccc1)NC(=O)c1ccc[n+](Cc2ccccc2)c1)C(N)=O (configuration not stated) | 0% | -5% | 0.65% | 0% | -2% | -3.05% | -1% | 3% | -9.9% | 0% | -1% | -4.7% | 1% | -11% | -1.9% | -1% | -2% | 28.1%
CCOc1ccc(C(OC)OC)cc1[N+](=O)[O-] | 3% | -7% | -12.1% | -1% | 3% | -6.9% | -11% | -7% | -25.1% | -4% | 0% | 87.5% (active) | 0% | 1% | -0.8% | -1% | -7% | 10%
Cc1cc(CN(Cc2ccccc2)Cc2nc3ccccc3[nH]2)c(O)c(CN(Cc2nc3ccccc3[nH]2)Cc2nc3ccccc3[nH]2)c1 | 7% | 44% | 73% (active) | -3% | 24% | 72.5% (active) | 1% | 70% (active) | 94.3% (active) | -5% | 59% | 67.3% | 3% | 66% | 27.9% | 2% | 79% (active) | 93.3% (active)
O=C(O)CCc1ccc2ccccc2c1 | -2% | 48% | 62.8% | 0% | 38% | 51.4% | 1% | 37% | 37.7% | -4% | 32% | 83.2% (active) | -6% | 18% | 53.7% | -4% | 41% | 88.2% (active)
CCCCCCCCCC(C)CC(=O)NCCCN(C)CCCCN(C)C (configuration not stated) (tested in a mixture with another compound) | -24% | 67% | 88.8% (active) | 26% | 68% | 80.2% (active) | 35% | 93% (active) | 87% (active) | 28% | 27% | 62.1% | -17% | 86% (active) | 90.2% (active) | 34% | 76% (active) | 82.3% (active)
COc1ccccc1/C=C1\C=Cc2ccccc21 | -3% | 6% | 31.9% | 0% | -1% | 49.5% | -4% | 8% | 44.2% | -1% | -14% | 26.2% | 3% | -1% | 78% (active) | -3% | 7% | 70.4% (active)
Clc1ccc(/C=N\Nc2c3ccccc3nc3ccccc23)cc1Cl | -5% | 25% | 71% (active) | 13% | 21% | 14.6% | 1% | 38% | 58.4% | -3% | 4% | 11.9% | 13% | 44% | 28.1% | 1% | 57% | 61.8%
Clc1nn2nnnc2c2ccccc12 | -133% | 87% (active) | 80.2% (active) | -35% | 82% (active) | 81.2% (active) | -46% | 65% | 51.5% | -51% | 24% | -31.6% | -51% | 77% (active) | 65% | -102% | 74% (active) | 73.8% (active)
Cc1ccc(S(=O)(=O)NNc2nc(N3CCOCC3)nc(N3CCOCC3)n2)cc1 | 1% | -4% | 28.1% | 2% | 2% | 15.4% | 10% | 6% | 63% | 3% | -8% | 70.6% (active) | -1% | -1% | 17.9% | 0% | -4% | 26.3%
COC(=O)N(C[C@@H]1C=CCCC1)c1ccccc1I | 29% | 66% | 88.3% (active) | 29% | 61% | 91.2% (active) | 26% | 63% | 89.6% (active) | 29% | 34% | 87.5% (active) | 47% | 74% (active) | 91% (active) | 41% | 70% (active) | 89.9% (active)
CC(C)c1ccc(C(=O)C2CC2)cc1 | -23% | 0% | 34.6% | -10% | -27% | 42.9% | -12% | -14% | 50.6% | 9% | 24% | 40.5% | -29% | -20% | 65.3% | -22% | -18% | 21%
CC(C)N1C(=O)C=CC1=O | 6% | 67% | 93.7% (active) | 7% | 60% | 98.8% (active) | 7% | 53% | 52.1% | 2% | 57% | 57% | 1% | 75% (active) | 46.6% | 3% | 60% | 54%
CN(c1ccc(C(N)=O)cc1)c1c(O)c2ccccc2[nH]c1=O | 1% | 58% | -27.9% | -1% | 48% | 6.8% | 1% | 51% | 14.6% | 4% | 42% | 24.9% | -4% | 46% | 23.5% | 0% | 63% | 15.5%
Cc1ccc([P+](CCN2C(=O)c3ccccc3C2=O)(c2ccc(C)cc2)c2ccc(C)cc2)cc1 | 77% (active) | 98% (active) | 89.8% (active) | 72% (active) | 99% (active) | 90.3% (active) | 89% (active) | 99% (active) | 90.5% (active) | 71% (active) | 99% (active) | 87.9% (active) | 86% (active) | 99% (active) | 90.5% (active) | 64% | 98% (active) | 87.7% (active)
N#CC(=C1C=CC(=NOC(=O)Nc2ccccc2)C=C1)c1ccccc1 | 18% | 98% (active) | 99% (active) | 4% | 99% (active) | 99.4% (active) | 11% | 99% (active) | 99.5% (active) | 1% | 99% (active) | 88.3% (active) | -5% | 98% (active) | 99.2% (active) | 5% | 98% (active) | 99.2% (active)
CCCCCCCCCCOC(=O)c1cc[n+](C)cc1 | -4% | -5% | 13.8% | 7% | 6% | 9.5% | -5% | 0% | -1.75% | -3% | -4% | 46.1% | -5% | -6% | -0.65% | -2% | -1% | -18.9%
O=c1oc(-c2cc([N+](=O)[O-])cc([N+](=O)[O-])c2Cl)nc2ccccc12 | 29% | 50% | 75.3% (active) | 8% | 22% | 63.5% | 13% | 47% | 83.7% (active) | 15% | 44% | 61.5% | 15% | 58% | 82.5% (active) | 1% | 57% | 86.8% (active)
CCOC(=O)C(NC(C)=O)[CH](c1ccc(OC)cc1)[Sn]([c]1ccccc1)([c]1ccccc1)[c]1ccccc1 (configuration not stated) | 99% (active) | 99% (active) | 48.6% | 99% (active) | 99% (active) | 58.1% | 99% (active) | 99% (active) | 48.2% | 98% (active) | 99% (active) | 99% (active) | 99% (active) | 98% (active) | 47.4% | 99% (active) | 99% (active) | 85.4% (active)
CCCCN(CCCC)CC(O)Cc1cc2ccccc2c2ccccc12 (configuration not stated) | 0% | 65% | 90.7% (active) | 1% | 44% | 48.6% | -4% | 92% (active) | 99.1% (active) | -7% | 42% | 62.6% | 0% | 47% | 94.4% (active) | 18% | 91% (active) | 98.4% (active)
